# According to PubChem BioAssay AID652054 (National Center for Advancing Translational Sciences (NCATS), 2013):
# Where “and” joins values, the source holds several entries; their conditions need not be identical. Equal values may be shown once. Screen size: about 360,000 compounds; about 9,100 (2.5%) were called active. Not shown: some 4% with an inconclusive outcome. Rule as the data show it: active = max response below about -50%; inconclusive = no clear call, values can overlap the other calls; inactive = above that. For the sample, actives were picked, then their nearest neighbours and some compounds at random.
# Target: D(3) dopamine receptor (Homo sapiens) (UniProt P35462)
# Test: qHTS of D3 Dopamine Receptor Antagonist: qHTS
# Conditions: D3R cells, DiscoveRx beta-arrestin luminescence, antagonist mode; active compounds read low
# How it was run: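 Cells plated overnight at 1500 cells/well, then exposed to library compounds with dopamine controls for 90 minutes at 37 degrees C. DiscoveRx reagent added for 30–60 minutes at room temperature; luminescence read, quantitative HTS format.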
# % is scaled to controls: 0 for no effect and ±100 for the full control effect.
# Chain of D(3) dopamine receptor (Homo sapiens) (P35462 whole entry, looked up): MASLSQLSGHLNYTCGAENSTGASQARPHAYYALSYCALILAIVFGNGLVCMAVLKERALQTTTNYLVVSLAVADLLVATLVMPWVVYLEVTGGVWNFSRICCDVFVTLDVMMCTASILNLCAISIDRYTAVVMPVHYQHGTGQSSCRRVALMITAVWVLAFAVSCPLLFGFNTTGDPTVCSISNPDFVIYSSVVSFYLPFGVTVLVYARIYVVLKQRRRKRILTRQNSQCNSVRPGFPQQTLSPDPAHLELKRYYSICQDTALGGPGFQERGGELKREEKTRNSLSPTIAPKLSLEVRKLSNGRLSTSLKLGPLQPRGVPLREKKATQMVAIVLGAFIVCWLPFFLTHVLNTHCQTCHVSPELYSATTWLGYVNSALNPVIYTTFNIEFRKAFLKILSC
row,SMILES,"max response, negative = inhibition"
1,CC1CCC(NC(=O)CNC(=O)c2ccc3ccccc3c2)CC1 (stereo not drawn),-70% (active)
2,CCOC(=O)C1(C)CCCN(C(=O)c2ccc(F)c(Cl)c2)C1 (stereo not drawn),104% (inactive)
3,Cc1ccc(CN2CC(N3CCC(Cc4ccccc4)CC3)CS2(=O)=O)cc1 (stereo not drawn),6.13% (inactive)
4,CCn1c(COc2ccc(OC)cc2)nnc1SCC(=O)Nc1cc(OC)ccc1OC,5.77% (inactive)
5,COC(=O)c1ccc2nc(-c3ccc(F)cc3)c(Cc3ccc(C)cc3)n2c1,19.7% (inactive)
6,CC(=O)c1cccc(S(=O)(=O)N2CCC(n3nnc4cc(F)ccc43)CC2)c1,-14.5% (inactive)
7,COc1cc(=O)[nH]c(=O)n1C(=O)Cc1ccccc1,-54.3% (active)
8,CC(=O)c1ccc(-c2cnc3c(NC=O)cc(-c4cccc(NS(C)(=O)=O)c4)cn23)cc1,127% (inactive)
9,O=C1NN(c2ccccc2)C(=O)/C1=C/c1ccc(-c2cccc(C(=O)O)c2)o1,-54.9% (active)
10,O=C(NCc1nnnn1-c1ccc(Cl)cc1)c1ccc([N+](=O)[O-])o1,10.2% (inactive)
11,Cc1cccc(-n2c(O)c(C=Nc3ccccc3N)c(=O)[nH]c2=O)c1,-114% (active)
12,COc1ccc(CCNC(=O)COC(=O)/C=C/c2cccs2)cc1OC,-11.9% (inactive)
13,CC(=O)Nc1ccc(CNc2nc(NCCN(C)C)nc3cc(-c4ccccc4)sc23)cc1,-24.6% (inactive)
14,C[C@H]1COc2cc(N3CCSCC3)ccc2S(=O)(=O)N1,-22.5% (inactive)
15,CC(=O)Nc1ccc(NC(=O)CCCNC(=O)c2ccc(Cl)cc2)cc1,-16.5% (inactive)
16,OC[C@@H]1CN(C2CCCC2)C[C@H](n2cnc3c(NC4CCC4)ncnc32)O1,-7.86% (inactive)
17,CCOC(=O)C1(C)CCCN(C(=O)c2ccc(N(C)C)cc2)C1 (stereo not drawn),3.97% (inactive)
18,COC(=O)[C@H]1[C@H]2C[C@H]3c4[nH]c5ccccc5c4CCN3C[C@@H]2CC[C@@H]1O,-113% (active) and -60.5% (active)
19,COc1ccc(CNC(=O)c2ccc(-c3cccnc3)c3ccoc23)cc1OC,57.4% (inactive)
20,Nc1cc(C(=O)N2CCN(c3ccccc3Cl)CC2)ccc1N1CC2CC(C1)c1cccc(=O)n1C2 (stereo not drawn),27.4% (inactive)
21,c1ccc2cc3[nH]c(CN4CCCCC4)nc3cc2c1,-50.3% (active)
22,O=C(CCCN1CCc2[nH]c3ccc(F)cc3c2C1)c1ccc(F)cc1,-89.2% (active)

row,SMILES,"max response, negative = inhibition"
1,COc1ccc(C(CNC(=O)COc2ccc([N+](=O)[O-])cc2)N2CCCCC2)cc1 (stereo not drawn),-74.5% (active)
2,Cc1ccc(C(=O)NC2CC(C)(C)NC(C)(C)C2)c(C)c1,39.4% (inactive)
3,CC1(C(=O)NS(=O)(=O)Cc2cccc(Cl)c2)CCN1C(=O)Cc1ccc(Cl)cc1Cl (stereo not drawn),5.64% (inactive)
4,OCCN1CCN(C(=S)c2ccc(-c3ccccc3)cc2)CC1,-6.47% (inactive)
5,Cc1cc(C)cc(C(=O)NC(=S)Nc2ccc3[nH]c(=O)[nH]c3c2)c1,-10.1% (inactive)
6,Clc1ccc(-c2cccc3nccn23)cc1,0% (inactive)
7,Cc1cc2nc(-c3ccc(Cl)cc3)c(Cc3cccc(F)c3)n2c(C)c1Br,0% (inactive)
8,O=C(COC(=O)c1ccccc1)c1ccc2c(c1)OCCO2,-5.24% (inactive)
9,COc1cccc(-c2sc3ccc(OC)cc3c2-c2ccc(OCCN3CCCCC3)cc2)c1,-12.2% (inactive)
10,CCOC(=O)C1(C)CCCN(C(=O)c2cccc(Cl)c2)C1 (stereo not drawn),-16.8% (inactive)
11,COc1cc2nnn(-c3ccncc3)c2cc1OC,28% (inactive)
12,O=C(NCc1ccc2c(c1)OCO2)c1sccc1Br,10.4% (inactive)
13,N#Cc1cccc(NC(=O)COC(=O)c2ccccc2C(=O)c2ccc(Cl)c([N+](=O)[O-])c2)c1,-50.7% (active)
14,NC(=O)c1ccc(CN2CCC(Cc3ccccc3)CC2)cc1,-23.1% (inactive)
15,Cc1ccsc1/C=N/n1c(=S)[nH]nc(C)c1=O,-20.9% (inactive)
16,COc1ccc(N2CCN(Cc3nnc(-c4ccccc4)o3)CC2)cc1,11.3% (inactive)
17,Nc1ncnc2c1ncn2[C@@H]1O[C@H](CNC(=O)[C@H](N)Cc2cccnc2)[C@@H](O)[C@H]1O,1.65% (inactive)
18,CCCCCCN1C[C@@H](O)[C@H](n2cc(COC(=O)c3ccccc3)nn2)C[C@@H]1c1ccc(Cl)cc1,3.45% (inactive)
19,Nc1nc2ncccn2c1-c1ccccc1,-1.52% (inactive)
20,CC(C)NC(=O)C1(C)CCCCN1Cc1cccc(C(F)(F)F)c1 (stereo not drawn),0% (inactive)
21,CCCCNC(=O)C[C@@H]1C[C@@]2(C(=O)OC)CC(C)(C)CC=C2N(Cc2ccco2)C1=O,22.3% (inactive)
22,O=C(C(=O)N1CCC(c2ccccc2)CC1)c1ccccc1,11.8% (inactive)

row,SMILES,"max response, negative = inhibition"
1,Cc1ccc(S(=O)(=O)N2CCN(S(=O)(=O)N3CCOCC3)CC2)cc1,-75.3% (active)
2,O=C(CN1CCC(O)(c2ccccc2)CC1)Nc1ccc2c(c1)OCCO2,-57.9% (active)
3,Cc1ccccc1NC(=O)Cc1nc(COC(=O)C(C)(C)Oc2ccc(Cl)cc2)cs1,24.6% (inactive)
4,COc1ccc(N2CCN(CCNC(=O)Nc3cc(Cl)ccc3Cl)CC2)cc1,-2.75% (inactive)
5,CCCCCCCCNS(=O)(=O)CCNC1CCCCC1,-69.1% (active)
6,COc1cc(CC(=O)NCc2cccs2)cc(OC)c1OC,-6.25% (inactive)
7,Cc1ccc2sc(N(CCN(C)C)C(=O)/C=C/c3cccs3)nc2c1C,-69.2% (active)
8,Cc1nc(C(F)(F)F)ccc1C(=O)N1CCC1(C)C(=O)NS(=O)(=O)c1ccc(F)cc1F (stereo not drawn),19.8% (inactive)
9,S=c1[nH]nc(-c2cccs2)n1/N=C/c1cn(-c2ccccc2)nc1-c1ccc(Cl)cc1,-16% (inactive)
10,Cc1ccc(N(CC(O)CN2CCCC2)S(=O)(=O)c2ccccc2)cc1 (stereo not drawn),-57.8% (active)
11,CCOc1ccc(CN2CCN(Cc3c[nH]c4ccccc34)CC2)cc1,-60% (active)
12,CCOC(=O)C1=CCC(c2ccc(F)cc2)N(S(=O)(=O)c2ccc(C)cc2)C1 (stereo not drawn),-25.7% (inactive)
13,O[C@@H]1C[C@H](c2ccccc2)N(Cc2cccs2)C[C@H]1n1cc(C2CC2)nn1,2.45% (inactive)
14,O=C(C[C@H]1CC[C@@H](NC(=O)c2ccncc2)[C@@H](CO)O1)NCC1CC1,12.2% (inactive)
15,Cc1nc(C(F)(F)F)ccc1C(=O)N1CCC1(C)C(=O)NS(=O)(=O)c1ccccc1Cl (stereo not drawn),-15.5% (inactive)
16,COCCCNC(=O)c1ccc(-c2c(C)noc2C)c2ccoc12,0% (inactive)
17,O=C(COc1ccccc1[N+](=O)[O-])NC1CC1,16.3% (inactive)
18,CC(C)(C)C(=O)NNC(=O)c1ccc(Oc2cc(Cl)cc(Cl)c2)o1,19.5% (inactive)
19,Cc1ccc(NC(=O)COC(=O)CN2CCSC2=O)cc1F,37.5% (inactive)
20,Cc1cccc(NC(=O)COc2ccc(Br)cc2C)n1,2.17% (inactive)
21,CC(=O)c1c(C)[nH]c(C(=O)NCc2ccc(C)cc2)c1C,-6.75% (inactive)
22,CC(C)C[C@@H](COCc1ccc(Cl)cc1)N1CCN(C(=O)c2ccc(Cl)cc2Cl)CCC1=O,11.5% (inactive)

row,SMILES,"max response, negative = inhibition"
1,COc1ccc(C(C#N)=C2C=CC(=NO)c3ccccc32)cc1,-54% (active)
2,Cc1ccc2c(c1)C1CN(C)CCC1N2C(=S)Nc1ccc(OC(F)F)cc1 (stereo not drawn),-6.37% (inactive)
3,CCCCn1nnnc1C(c1ccccc1)N1CCN(c2ccccc2OC)CC1 (stereo not drawn),-12.3% (inactive)
4,CCc1nc2c(OCc3ccc(F)c(F)c3)cccn2c1N(C)C(=O)c1ccco1,15.7% (inactive)
5,CN(C)C(CNC(=O)Cc1ccc([N+](=O)[O-])cc1)c1ccccc1 (stereo not drawn),-19% (inactive)
6,COc1ccc(C(=O)OCC(=O)Nc2cc(C)on2)cc1F,9.93% (inactive)
7,CCSc1ncnc2c(C#N)c3n(c12)CCCCC3,-10.2% (inactive)
8,CCCCCCNC(=O)O[C@H]1CN(C(=O)OC(C)C)N(C(=O)OC(C)C)[C@@H]2CN(S(=O)(=O)c3ccc(C)cc3)C[C@]12O,1.36% (inactive)
9,Cc1ccc(CN2CCN(/N=C/c3cccnc3)CC2)c(C)c1,-15% (inactive)
10,CN1CCN(/N=C2/C(=O)Nc3ccc([N+](=O)[O-])cc32)CC1,-3.16% (inactive)
11,Cc1cccc(CN2CCN(Cc3cnn(-c4ccccc4F)c3)CC2CCO)n1 (stereo not drawn),-69% (active)
12,COc1ccc(-c2cc(NC=O)c3ncc(-c4ccccc4)n3c2)cc1OC,-15.4% (inactive)
13,O=C(Nc1cc(F)ccc1F)c1ccc2c(=O)n3c(nc2c1)CCC3,8.55% (inactive)
14,CC(=O)Nc1cccc(NC(=O)c2ccc3c(c2)CCN3S(C)(=O)=O)c1,-9.74% (inactive)
15,Cc1c(C(=O)NC(C)C2CC3CCC2C3)cccc1[N+](=O)[O-] (stereo not drawn),10.2% (inactive)
16,COc1ccc(-c2[nH]nc3c2C(c2ccncc2)C(C#N)=C(N)O3)cc1 (stereo not drawn),-18.7% (inactive)
17,O=C(NCCc1c[nH]c2ccccc12)C1CCN(Cc2ccc(Br)cc2)CC1,-82.8% (active)
18,Cn1c(Cc2cccc3ccccc23)nnc1SCC(=O)N1CCN(c2cccc(Cl)c2)CC1,0% (inactive)
19,Cc1ccc(-c2ccc(C3=CC(=O)CC(C)(C)C3=O)cc2)cc1,4.58% (inactive)
20,CC(=O)Nc1ccc(C=CC(=O)c2ccc([N+](=O)[O-])cc2)cc1,1.23% (inactive)
21,CC(=O)Nc1ccc(C=Cc2ccc([N+](=O)[O-])cc2)cc1,-0.898% (inactive)
22,CC1CCCN(CC(=O)Nc2cc(Cl)ccc2Oc2ccccc2)C1 (stereo not drawn),0.948% (inactive)
